The values that follow come from PubChem BioAssay (NCI).

This is part of a sample that, as a whole, favours compounds with a hit. Of some 79,000 tested, about 15% had one in any assay. Values without a mark were called inactive. The source made the active and inactive calls. Cut-off read from the data, not from the text of the source: active = growth inhibition above about 70%; inactive = the rest.

The nature of assay [1]: NCI Yeast Anticancer Drug Screen. Data for the rad50 strain (AID 155).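 Note: 0% = growth of vehicle-only cultures of the same strain.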 To be noted: S. cerevisiae rad50 strain growth inhibition, stronger effect = higher value. Put shortly:
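Relative growth inhibition (compound vs vehicle) was measured in yeast with a defined repair-gene alteration.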

The nature of assay [2]: NCI Yeast Anticancer Drug Screen. Data for the mec2-1 strain (AID 157). The following applies: S. cerevisiae mec2-1 strain, stronger effect = higher value. Put shortly: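 Yeast mec2-1 mutant treated with compound. Readout: growth inhibition vs vehicle controls.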
Assay [3] in a line: NCI Yeast Anticancer Drug Screen. Data for the sgs1 mgt1 strain (AID 161).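 Note: 0% = growth of cultures given vehicle only.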 To be noted: S. cerevisiae sgs1 mgt1 strain, stronger effect = higher value. The method in brief:
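Test agents were incubated with a DNA-repair-mutant yeast strain. Growth was then read and compared against vehicle-treated controls.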

The nature of assay [4]: NCI Yeast Anticancer Drug Screen. Data for the cln2 rad14 strain (AID 165).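 Note: 0% = growth equal to vehicle treated cultures.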 To be noted: S. cerevisiae cln2 rad14 strain, stronger effect = higher value. Put shortly: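 cln2 rad14 yeast strain; compound exposure; growth inhibition read vs vehicle controls.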
A short description of assay [5]: NCI Yeast Anticancer Drug Screen. Data for the bub3 strain (AID 167). To be noted: S. cerevisiae bub3 mutant strain, stronger effect = higher value. Put shortly: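 Screening used yeast with an engineered genetic alteration affecting cell cycle control. Compound-exposed cultures were compared with vehicle cultures, and reduced growth was taken as inhibition.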
Assay [6] is described as follows: NCI Yeast Anticancer Drug Screen. Data for the mlh1 rad18 strain (AID 175). To be noted: S. cerevisiae mlh1 rad18 strain growth inhibition, stronger effect = higher value. Put shortly: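 Yeast w/ defined DNA-repair lesions; compound exposure; growth vs vehicle controls → % inhibition.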
[7] abbreviates: at 5.0 µM (retest, dose inferred, filed as 0.5).
Setting [8] is: at 50.0 µM (retest, dose inferred, filed as 5.0).

With `CCCCC(CCCC)=NNC(=S)SC`, the growth inhibition in assay [1] (setting [7]) was 4%; in assay [1] (setting [8]) it was 85% (active); in assay [1] (at 50.0 µM) it was 83.9% (active); in assay [2] (setting [7]) it was 5%; in assay [2] (setting [8]), 62%; in assay [2] (at 50.0 µM) it was 45.1%. For the same compound, the growth inhibition was 3% in assay [3] (setting [7]); 79% (active) in assay [3] (setting [8]); 66% in assay [3] (at 50.0 µM); -3% in assay [4] (setting [7]); 17% in assay [4] (setting [8]); -27.6% in assay [4] (at 50.0 µM). Besides, the growth inhibition in assay [5] (setting [7]) was 2%; in assay [5] (setting [8]) it was 80% (active); in assay [5] (at 50.0 µM), 74.1% (active); in assay [6] (setting [7]), -3%; in assay [6] (setting [8]), 87% (active); in assay [6] (at 50.0 µM), 56.9%.
Consider `CCOC(=O)/C(=C\c1ccccc1)C(=O)CCN1CCOCC1`, for which the growth inhibition is 37% in assay [1] (setting [7]); 99% (active) in assay [1] (setting [8]); 95.5% (active) in assay [1] (at 50.0 µM); 24% in assay [2] (setting [7]); 99% (active) in assay [2] (setting [8]); 84.5% (active) in assay [2] (at 50.0 µM). The growth inhibition in assay [3] (setting [7]) is 12%; in assay [3] (setting [8]), 99% (active); in assay [3] (at 50.0 µM), 41%; in assay [4] (setting [7]), 45%; in assay [4] (setting [8]), 99% (active); in assay [4] (at 50.0 µM), 75.9% (active). The growth inhibition was 20% in assay [5] (setting [7]); 99% (active) in assay [5] (setting [8]); 76% (active) in assay [5] (at 50.0 µM); 10% in assay [6] (setting [7]); 99% (active) in assay [6] (setting [8]); 84.8% (active) in assay [6] (at 50.0 µM).
With `Cc1cc(NS(=O)(=O)c2ccc(NCc3c4ccccc4nc4cc(Cl)ccc34)cc2)no1`, the growth inhibition was 26% in assay [1] (setting [7]); 97% (active) in assay [1] (setting [8]); 98.2% (active) in assay [1] (at 50.0 µM); 22% in assay [2] (setting [7]); 99% (active) in assay [2] (setting [8]); 98.5% (active) in assay [2] (at 50.0 µM). For the same compound, the growth inhibition in assay [3] (setting [7]) was 27%; in assay [3] (setting [8]), 99% (active); in assay [3] (at 50.0 µM), 98.5% (active); in assay [4] (setting [7]), 6%; in assay [4] (setting [8]), 97% (active); in assay [4] (at 50.0 µM), 97.3% (active). In addition, the growth inhibition was 25% in assay [5] (setting [7]); 99% (active) in assay [5] (setting [8]); 96.2% (active) in assay [5] (at 50.0 µM); 9% in assay [6] (setting [7]); 97% (active) in assay [6] (setting [8]); 98.2% (active) in assay [6] (at 50.0 µM).
Turning to `N=C1c2ccccc2-c2ccccc21`, the growth inhibition in assay [1] (setting [7]) was 49%; in assay [1] (setting [8]), 49%; in assay [1] (at 50.0 µM) it was 66%; in assay [2] (setting [7]), 22%; in assay [2] (setting [8]), 17%; in assay [2] (at 50.0 µM), 37.2%. In addition, the growth inhibition in assay [3] (setting [7]) was 10%; in assay [3] (setting [8]) it was 11%; in assay [3] (at 50.0 µM), 40.2%; in assay [4] (setting [7]), 12%; in assay [4] (setting [8]), 3%; in assay [4] (at 50.0 µM), 12.1%. The growth inhibition in assay [5] (setting [7]) is 19%; in assay [5] (setting [8]), 24%; in assay [5] (at 50.0 µM), 22.9%; in assay [6] (setting [7]), 21%; in assay [6] (setting [8]) it was 21%; in assay [6] (at 50.0 µM) it was 26.8%.
For `CCOC(=O)C(=N\Nc1c(C)cccc1C)/C(C)=N\NC(N)=S`, the growth inhibition was -17% in assay [1] (setting [7]); 15% in assay [1] (setting [8]); 64.7% in assay [1] (at 50.0 µM); -7% in assay [2] (setting [7]); 25% in assay [2] (setting [8]); 32.6% in assay [2] (at 50.0 µM). Moreover, the growth inhibition in assay [3] (setting [7]) is 7%; in assay [3] (setting [8]), 45%; in assay [3] (at 50.0 µM) it was 58.2%; in assay [4] (setting [7]), -13%; in assay [4] (setting [8]), -9%; in assay [4] (at 50.0 µM) it was 54.8%. Also, the growth inhibition in assay [5] (setting [7]) is -3%; in assay [5] (setting [8]) it was 4%; in assay [5] (at 50.0 µM), 51.5%; in assay [6] (setting [7]), 11%; in assay [6] (setting [8]), 42%; in assay [6] (at 50.0 µM), 69.2%.
For `O=C(OC1=C(Br)C(=O)c2ccccc2C1=O)c1ccccc1`, the growth inhibition in assay [1] (setting [7]) was 13%; in assay [1] (setting [8]), 99% (active); in assay [1] (at 50.0 µM), 74.5% (active); in assay [2] (setting [7]), 31%; in assay [2] (setting [8]) it was 99% (active); in assay [2] (at 50.0 µM), 60.2%. Moreover, the growth inhibition in assay [3] (setting [7]) was 32%; in assay [3] (setting [8]) it was 98% (active); in assay [3] (at 50.0 µM), 66.3%; in assay [4] (setting [7]) it was 4%; in assay [4] (setting [8]), 58%; in assay [4] (at 50.0 µM) it was -17%. In addition, the growth inhibition is 12% in assay [5] (setting [7]); 89% (active) in assay [5] (setting [8]); 12.1% in assay [5] (at 50.0 µM); 38% in assay [6] (setting [7]); 98% (active) in assay [6] (setting [8]); 51.2% in assay [6] (at 50.0 µM).
For the compound `CCN(CC)CCOc1cccc2c1C(=O)c1c(O)cccc1C2=O`, the growth inhibition in assay [1] (setting [7]) was 12%; in assay [1] (setting [8]), 72% (active); in assay [1] (at 50.0 µM) it was 59.4%; in assay [2] (setting [7]), -21%; in assay [2] (setting [8]), 70% (active); in assay [2] (at 50.0 µM), 39.3%. Also, the growth inhibition is 4% in assay [3] (setting [7]); 54% in assay [3] (setting [8]); 71.2% (active) in assay [3] (at 50.0 µM); 5% in assay [4] (setting [7]); 38% in assay [4] (setting [8]); 74.3% (active) in assay [4] (at 50.0 µM). The growth inhibition in assay [5] (setting [7]) is 8%; in assay [5] (setting [8]), 47%; in assay [5] (at 50.0 µM) it was 35.9%; in assay [6] (setting [7]), -1%; in assay [6] (setting [8]), 79% (active); in assay [6] (at 50.0 µM), 62.4%.
Take `CCCCCC(/C=N/NC(N)=S)C(O)(C(F)(F)F)C(F)(F)F` (configuration not stated): the growth inhibition in assay [1] (setting [7]) was -21%; in assay [1] (setting [8]), 51%; in assay [1] (at 50.0 µM), 77.6% (active); in assay [2] (setting [7]) it was -17%; in assay [2] (setting [8]) it was 47%; in assay [2] (at 50.0 µM), 62.4%. Also, the growth inhibition in assay [3] (setting [7]) is -7%; in assay [3] (setting [8]), 28%; in assay [3] (at 50.0 µM), 73% (active); in assay [4] (setting [7]) it was -11%; in assay [4] (setting [8]), 77% (active); in assay [4] (at 50.0 µM) it was 61%. Also, the growth inhibition in assay [5] (setting [7]) was -11%; in assay [5] (setting [8]) it was 77% (active); in assay [5] (at 50.0 µM), 35%; in assay [6] (setting [7]) it was -27%; in assay [6] (setting [8]) it was 78% (active); in assay [6] (at 50.0 µM), 67.9%.
On to `CNC(=O)OCc1c(-c2ccccc2)c(-c2ccccc2)n(-c2ccc(OC)cc2)c1COC(=O)NC`, for which the growth inhibition in assay [1] (setting [7]) was 26%; in assay [1] (setting [8]), 96% (active); in assay [1] (at 50.0 µM), 36.1%; in assay [2] (setting [7]), 18%; in assay [2] (setting [8]) it was 98% (active); in assay [2] (at 50.0 µM) it was 78.3% (active). For the same compound, the growth inhibition in assay [3] (setting [7]) is 20%; in assay [3] (setting [8]), 98% (active); in assay [3] (at 50.0 µM), 82.2% (active); in assay [4] (setting [7]), 26%; in assay [4] (setting [8]) it was 98% (active); in assay [4] (at 50.0 µM), 84.9% (active). Further, the growth inhibition in assay [5] (setting [7]) is 17%; in assay [5] (setting [8]) it was 99% (active); in assay [5] (at 50.0 µM) it was 80% (active); in assay [6] (setting [7]), 23%; in assay [6] (setting [8]) it was 97% (active); in assay [6] (at 50.0 µM) it was 91% (active).
